# Screening data as filed in PubChem BioAssay.
# Vif imaging = blocks HIV Vif function | HEK293T cells, Vif self-association by quenched fluorescence, imaging, 24 h | inhibition, % at 7.49 µM | 0.35% of 340,000 active; in the data active = inhibition above about 50%, passing the limit was not always enough; inconclusive = no clear call, values can overlap the other calls; inactive = below about 31%
# dFosB act = enhances mouse delta FosB homodimer DNA binding; P13346; activation, % at 25 µM; 0.99% of 340,000 active; purified delta FosB, TAMRA-CDK5 oligo fluorescence polarization; percent of positive-control signal above neutral wells;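 active = mean activation above about 17%, with every replicate also reaching it, limit read from the data, passing the limit was not always enough; inconclusive = only one of the two conditions met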
# Target sequence (P13346 whole entry, looked up): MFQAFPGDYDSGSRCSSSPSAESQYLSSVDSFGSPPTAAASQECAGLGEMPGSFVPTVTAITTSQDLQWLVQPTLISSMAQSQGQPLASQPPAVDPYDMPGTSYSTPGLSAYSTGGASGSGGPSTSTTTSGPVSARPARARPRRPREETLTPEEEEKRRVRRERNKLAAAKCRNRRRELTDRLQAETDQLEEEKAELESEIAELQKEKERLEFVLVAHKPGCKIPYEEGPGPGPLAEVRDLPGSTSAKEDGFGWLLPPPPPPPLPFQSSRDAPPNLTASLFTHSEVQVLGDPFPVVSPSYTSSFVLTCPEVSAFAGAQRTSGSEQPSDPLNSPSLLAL
# Bfl-1 A1 inh = inhibitors of the anti-apoptotic protein A1, read as caspase activation. MEF A1-2A-BIM cells, Caspase-Glo 3/7 luminescence, 3 h; percent of clofoctol response, vehicle zero. caspase activation, % (concentration not given with the values). 0.066% of 330,000 active. AID 2462;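 active = over half of replicate activation scores above 10%, or exactly half above 10 with the replicate mean above 10; inconclusive = replicate mean below 10 yet half the replicates above 10; inactive = over half of replicates below 10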
# GSIS activator = GLuc luminescence reporter in INS-1E cells, primary screen for activators of glucose-dependent secretion of insulin; activation, % at 16.6 µM; 0.61% of 370,000 active; INS-1E GLuc reporter insulin secretion, 2-3 h;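 active = lowest replicate activation of at least 40%, so every replicate reaches that level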
# Neddylation inh = inhibitors of human cullin neddylation; 0.58% of 360,000 active; TR-FRET cullin neddylation, biochemical; inhibition, % at 25 µM; P61081+Q13564; in the data active = inhibition above about 36%
# Neddyl inh conf = confirmation of human cullin neddylation inhibitors. shares compounds with Neddylation inh. TR-FRET cullin neddylation biochemical assay. calls only at 25 µM. 13% of 1,800 active; in the data active = inhibition above about 40%;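 also: neddylation substrate is the cullin 1 ring ligase complex with SKP2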
# A number is an active result; . = inactive; ? = inconclusive; / = not tested or not shown; + = active, no number. A selection: hits, their analogues and other compounds. The true share with any hit is near 1.9%.
SMILES,Vif imaging,dFosB act,Bfl-1 A1 inh,GSIS activator,Neddylation inh,Neddyl inh conf
CCCNC(=O)N1CC2(C1)CN(C(=O)NC(C)C)[C@@H](CO)c1c2c2ccc(OC)cc2n1C,/,/,/,.,/,/
OCCNc1nc(Nc2cccc(O)c2)nc2ccccc12,.,.,.,.,.,/
CCCC(C(=O)Nc1ccc2c(C)cc(=O)oc2c1)c1ccccc1 (stereo not drawn),.,.,.,.,41.7,.
Cc1nn(C)c(C)c1CN(C)C(=O)c1cc2nc(-c3ccco3)cc(C(F)(F)F)n2n1,.,.,.,/,41.7,.
CN(C)c1cccc(C(=O)NC2CCCc3ccccc32)c1 (stereo not drawn),.,.,.,.,48,.
C[C@@H]1CCCCO[C@H](CN(C)S(=O)(=O)c2cccs2)[C@H](C)CN([C@@H](C)CO)C(=O)c2cc(NC(=O)Nc3ccc(C(F)(F)F)cc3)ccc2O1,/,/,/,.,/,/
Cc1cc(=O)oc2c(C)c(OC3CCCCC3=O)ccc12 (stereo not drawn),.,.,.,.,43.6,+
COc1ccc(CC(=O)N/N=C\c2cc(Br)c(O)c(Br)c2)cc1,.,.,.,.,45.4,+
C[C@@H]1CN([C@H](C)CO)C(=O)Cc2cc(NC(=O)c3ccncc3)ccc2O[C@@H]1CN(C)CC1CC1,/,/,/,.,/,/
Cc1ccc2nc(NC(=O)/C=C/c3ccc4c(c3)OCO4)sc2c1,.,.,.,.,/,/
COc1c(-c2ccc(O)c(O)c2)oc2cc(O)cc(O)c2c1=O,?,.,.,70,.,/
COc1ccc2nc(NC(=O)c3c(C)noc3C)sc2c1,.,.,.,.,33.5,.
CCN1CCN(c2nc(-c3ccccn3)nc3ccccc23)CC1,.,.,.,/,.,/
CCSc1nc(-c2ccccc2)c(-c2ccccc2)n1CC(O)CO (stereo not drawn),.,.,.,.,43.9,.
Cc1cc(=O)oc2cc(OCc3nnc(-c4ccccc4Br)o3)ccc12,.,.,.,.,44,.
N#CC1=C(N)Nc2nc3ccccc3n2C1c1ccc(Cl)cc1 (stereo not drawn),.,.,.,.,43,.
O=C(NCC1CCCO1)C(c1ccncc1)N(Cc1ccc(F)cc1)C(=O)CN1C(=O)c2ccccc2S1(=O)=O (stereo not drawn),.,.,.,.,.,/
CSc1n[nH]c(NC(C)=O)n1,.,.,.,/,.,/
COc1cccc(OCc2nc3c4cnn(-c5ccccc5)c4ncn3n2)c1,/,.,.,57,.,/
CC(=O)N1CCC2(CC1)C/C(=N\NC(=S)Nc1ccccc1F)c1cc(O)ccc1O2,.,.,.,.,.,/
COc1ccc2c3c([nH]c2c1)[C@H](CO)N(C(C)=O)CC31CCN(S(=O)(=O)c2cccs2)CC1,/,/,/,.,/,/
O=c1oc2ccccc2cc1-c1cn2ccccc2n1,.,.,.,.,.,/
COC(=O)c1cc(OC)c(OC)c(OC)c1N,.,.,.,/,38.4,.
CNC[C@H]1OCCCC[C@@H](C)Oc2ccc(NC(=O)NC3CCCCC3)cc2C(=O)N([C@H](C)CO)C[C@H]1C,/,/,/,.,/,/
COc1cc2oc(-c3ccc(O)cc3)cc(=O)c2c(OC)c1O,.,.,/,.,40.0,.
SMILES,Vif imaging,dFosB act,Bfl-1 A1 inh,GSIS activator,Neddylation inh,Neddyl inh conf
COc1cccc(/C=N/NC(=O)c2cc3c(OC)cccc3[nH]2)c1OC,.,.,.,.,43.0,.
Cc1c(C#N)c2ccccc2n1CC(=O)NCc1ccccc1,.,.,.,.,.,/
CCCCCCC(=O)Nc1cc2c(C)cc(=O)oc2cc1C,.,.,.,/,.,/
Cc1nn2c(C)nc3sc4c(c3c2nc1=O)CC(C)(C)OC4,.,.,.,.,43,.
CCOc1ccc(/C=N/NC(=O)c2cc3c(OC)cccc3[nH]2)cc1,.,.,.,.,42.8,.
Cc1nn(C)cc1CN(C)C(=O)c1cc2nc(-c3ccco3)cc(C(F)(F)F)n2n1,.,.,.,/,42.7,+
COc1ccc2oc3cc(C)[n+]([O-])c(-c4ccc(Cl)cc4)c3c2c1,.,.,.,.,41.8,.
C[C@@H]1CN([C@H](C)CO)C(=O)Cc2cc(NC(=O)C3CCCCC3)ccc2O[C@@H]1CN(C)C(=O)NC1CCCCC1,/,/,/,.,/,/
O=C(C[C@H]1CC[C@@H](NC(=O)c2ccccc2)[C@H](CO)O1)NCc1ccncn1,/,/,/,.,/,/
CC1C(=O)C(C)C(c2cc(Cl)ccc2O)NC1c1cc(Cl)ccc1O (stereo not drawn),.,20,.,.,.,/
Cc1cc(NC(=O)COC(=O)CCS(=O)(=O)c2ccc(C)c(C)c2)no1,.,.,.,.,.,/
CC1CCC(NC(=O)C2COc3ccccc3O2)CC1 (stereo not drawn),.,.,.,57,.,/
O=C(C[C@@H]1C=C[C@@H](NC(=O)CC2CC2)[C@@H](CO)O1)NCc1ccc(Cl)cc1,/,/,/,.,/,/
O=C(C[n+]1cccc2ccccc21)c1ccc(Br)cc1,93,.,.,.,.,/
CCc1ccc(CCC(=O)Nc2nnc(C)s2)o1,55,.,.,.,.,/
Cc1ncc(CC(=O)n2cc(C(=O)c3cc(F)ccc3O)cn2)s1,.,.,.,/,41.2,.
CCOc1cc(C(=O)CSc2nnc(CNc3ccc(Cl)cc3)o2)ccc1NC(=O)CC,.,.,8.7,.,.,/
COc1ccc(NC(=O)CN2C(=O)NC3(CCCCC3C)C2=O)cc1OC (stereo not drawn),.,.,.,.,.,/
COc1ccc(CCN(C)C(=O)CN2C(=O)NC3(CCCCC3C)C2=O)cc1OC (stereo not drawn),.,.,.,.,58.5,.
O=C(N/N=C/c1cccnc1)c1ccc(CN2c3cccc4cccc(c34)S2(=O)=O)cc1,.,.,.,.,46.2,+
Nc1cccc2c(=O)[nH][nH]c(=O)c12,.,.,/,.,48,+
O=C(Nc1cc2c3c(c1)C1CCCC1CN3CC1CCCC21)c1ccccc1 (stereo not drawn),.,.,.,/,51,.
CC(C)c1ccc(C(O)Cc2nc3ccccc3n2C)cc1 (stereo not drawn),.,.,.,.,.,/
O=C(c1ccc(C#Cc2ccccc2)o1)N1CCN(c2ccccn2)CC1,.,.,.,/,.,/
COc1cc(/C=C/C2=NNC(=O)CC2)cc(OC)c1OC,.,.,.,.,41.2,.
C[C@@H]1CN([C@@H](C)CO)C(=O)c2cccc(NC(=O)Nc3ccc(C(F)(F)F)cc3)c2O[C@@H]1CN(C)S(=O)(=O)c1ccccc1,/,/,/,.,/,/
COc1cc(/C=N/NC(=O)c2cccnc2)cc(Br)c1O,.,.,.,.,.,/
Cn1c(=O)c(=O)n(C)c2cc(S(=O)(=O)N3CCN(c4ccc(F)cc4)CC3)ccc21,.,.,.,51,.,/
COCC(=O)N(C)C[C@@H]1Oc2cc(-c3ccncc3)ccc2S(=O)(=O)N([C@H](C)CO)C[C@H]1C,/,/,/,.,/,/
CCOC(=O)N1CCN(C(=O)CSc2cc(C)nc3c(-c4ccccc4OC)c(C)nn23)CC1,.,.,.,/,.,/
